L3MBTL1 inh: qHTS Assay for the Inhibitors of L3MBTL1 | Lethal(3)malignant brain tumor-like protein 1 (Homo sapiens), Q9Y468 | AlphaScreen L3MBTL1–H3K9me1 peptide binding | Potency, µM (series often up to 57.1 µM), for inactives: top-dose activity, negative = inhibition, most hits filed as inhibitors | 0.66% of 230,000 active | AID 485360, 2010; also: potency is read from the fitted curve at half-maximal effect; % is scaled to controls: 0 for no effect and ±100 for the full control effect; nearly all actives have a fitted effect of over 60% in size
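Displacement of a biotinylated histone H3(1-15) peptide monomethylated at Lys9 (75 nM) from L3MBTL1 (50 nM) was measured by AlphaScreen after a 30 min room-temperature compound incubation; cefsulodin titration served as intraplate control.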
BAZ2B block: qHTS Assay for Inhibitors of BAZ2B; Bromodomain adjacent to zinc finger domain protein 2B (Homo sapiens), Q9UIF8; AlphaScreen BAZ2B-H3K14Ac peptide displacement; Potency, µM (series often up to 114 µM), without a hit: at the top dose activity change, negative = inhibition, actives largely listed as inhibitors; 4.4% of 360,000 active; also: potency is read from the fitted curve at half-maximal effect; % is scaled to controls: 0 for no effect and ±100 for the full control effect; nearly all actives have a fitted effect of over 60% in size
Target sequence (Q9UIF8 whole entry, looked up, the tested form may be a part): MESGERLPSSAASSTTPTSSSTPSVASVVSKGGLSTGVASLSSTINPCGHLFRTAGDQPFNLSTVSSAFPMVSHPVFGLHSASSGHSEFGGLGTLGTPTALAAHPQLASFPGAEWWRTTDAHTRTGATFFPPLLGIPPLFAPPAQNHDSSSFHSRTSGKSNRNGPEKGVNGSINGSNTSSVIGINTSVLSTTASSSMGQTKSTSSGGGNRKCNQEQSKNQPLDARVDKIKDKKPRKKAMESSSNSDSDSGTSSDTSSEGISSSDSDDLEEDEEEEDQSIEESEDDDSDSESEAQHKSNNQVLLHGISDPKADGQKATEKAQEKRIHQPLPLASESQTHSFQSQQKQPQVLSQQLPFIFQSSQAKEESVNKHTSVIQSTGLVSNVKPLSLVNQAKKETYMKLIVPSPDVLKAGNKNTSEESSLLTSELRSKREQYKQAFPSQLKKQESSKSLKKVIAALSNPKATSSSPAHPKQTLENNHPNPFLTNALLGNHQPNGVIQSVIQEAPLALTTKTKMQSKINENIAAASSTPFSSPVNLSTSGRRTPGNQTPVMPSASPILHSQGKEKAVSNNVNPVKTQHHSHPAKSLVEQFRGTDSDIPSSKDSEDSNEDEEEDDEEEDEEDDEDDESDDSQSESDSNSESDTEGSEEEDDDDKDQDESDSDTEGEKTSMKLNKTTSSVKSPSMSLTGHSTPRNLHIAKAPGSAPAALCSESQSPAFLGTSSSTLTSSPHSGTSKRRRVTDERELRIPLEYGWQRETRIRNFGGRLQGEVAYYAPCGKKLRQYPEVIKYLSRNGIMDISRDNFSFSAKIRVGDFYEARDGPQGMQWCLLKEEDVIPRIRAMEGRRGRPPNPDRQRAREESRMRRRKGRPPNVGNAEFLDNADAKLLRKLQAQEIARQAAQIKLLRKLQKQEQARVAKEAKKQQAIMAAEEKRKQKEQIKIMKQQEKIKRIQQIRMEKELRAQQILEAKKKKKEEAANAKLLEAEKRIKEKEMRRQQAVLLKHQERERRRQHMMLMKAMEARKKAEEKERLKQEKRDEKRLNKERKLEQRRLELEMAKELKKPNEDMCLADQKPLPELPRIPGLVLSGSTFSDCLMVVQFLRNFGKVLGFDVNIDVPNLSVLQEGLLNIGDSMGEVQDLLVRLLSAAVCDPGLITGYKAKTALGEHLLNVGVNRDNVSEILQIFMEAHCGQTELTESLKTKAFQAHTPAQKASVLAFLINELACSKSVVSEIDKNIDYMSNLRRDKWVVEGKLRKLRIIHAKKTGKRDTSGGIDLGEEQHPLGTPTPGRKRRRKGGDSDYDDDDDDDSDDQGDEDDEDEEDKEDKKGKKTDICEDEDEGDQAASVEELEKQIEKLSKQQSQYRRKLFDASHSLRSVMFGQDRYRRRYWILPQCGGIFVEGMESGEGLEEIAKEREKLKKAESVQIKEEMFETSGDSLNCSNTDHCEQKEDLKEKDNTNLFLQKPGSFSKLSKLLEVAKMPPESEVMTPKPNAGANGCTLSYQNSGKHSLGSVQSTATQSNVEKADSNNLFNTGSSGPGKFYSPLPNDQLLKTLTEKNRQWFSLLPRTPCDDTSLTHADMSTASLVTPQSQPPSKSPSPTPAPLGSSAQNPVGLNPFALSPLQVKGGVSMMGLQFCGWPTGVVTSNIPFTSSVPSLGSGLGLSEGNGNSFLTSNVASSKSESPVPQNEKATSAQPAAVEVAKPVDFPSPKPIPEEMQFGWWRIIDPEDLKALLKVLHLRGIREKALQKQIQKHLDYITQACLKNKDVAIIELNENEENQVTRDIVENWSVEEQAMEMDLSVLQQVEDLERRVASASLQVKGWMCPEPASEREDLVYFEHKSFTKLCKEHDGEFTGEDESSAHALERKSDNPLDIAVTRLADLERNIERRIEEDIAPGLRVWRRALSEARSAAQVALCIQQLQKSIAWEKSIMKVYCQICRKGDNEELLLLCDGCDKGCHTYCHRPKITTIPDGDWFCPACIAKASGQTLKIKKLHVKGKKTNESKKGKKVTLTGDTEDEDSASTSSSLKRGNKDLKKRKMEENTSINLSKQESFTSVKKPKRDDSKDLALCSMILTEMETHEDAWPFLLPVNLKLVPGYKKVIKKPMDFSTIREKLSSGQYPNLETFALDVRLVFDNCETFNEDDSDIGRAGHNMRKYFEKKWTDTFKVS
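Compounds, titrated to a top concentration of 110 uM, were incubated 30 min at room temperature with preformed BAZ2B/acetyl-K14 H3 peptide complex (50 nM each). Proximity signal was measured by AlphaScreen after 20 min with beads.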
PI5P4K alpha inh: qHTS for Inhibitors of phosphatidylinositol 5-phosphate 4-kinase (PI5P4K); max response, %; 1.2% of 330,000 active; PI5P4Kalpha enzyme, ADP-Glo luminescence, 60 min; active compounds read low; Phosphatidylinositol 5-phosphate 4-kinase type-2 alpha (Homo sapiens), P48426; active = max response of -50% or lower; inconclusive = between -30% and -50%; inactive = -30% or higher; also: value at the top dose of about 77 µM; % is scaled to controls: 0 for no effect and ±100 for the full control effect
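qHTS, 1536-well: enzyme/substrate mix, compound by pin tool, 5 microM ATP final; RT 60 min; ADP-Glo reagents 1 (45 min) then 2 (30 min); luminescence.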
HP1b chromo inh: HTS for Inhibitors of HP1-beta Chromodomain Interactions with Methylated Histone Tails | Potency, µM (series often up to 114 µM), for inactives: top-dose activity change, negative = inhibition, hits mostly inhibitors | Chromobox protein homolog 1 (Homo sapiens), P83916 | 0.56% of 390,000 active | AlphaScreen HP1-beta / biotin-H3K9me3 peptide binding | AID 540317, 2011; also: potency is read from the fitted curve at half-maximal effect; nearly all actives have a fitted effect of over 70% in size
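AlphaScreen: HP1-beta (50 nM) preformed 30 min with biotin-H3(1-18)K9me3 peptide (50 nM) in PBS pH 7.4, 0.01% Tween-20. Compound added for 30 min at RT, then streptavidin donor/nickel chelate acceptor beads (10 ug/mL) for 30 min.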
JMJD2A Tudor inh: qHTS Assay for Inhibitors of JMJD2A-Tudor Domain; 4.4% of 390,000 active; AlphaScreen JMJD2A-Tudor / H3K4me3 peptide binding; AID 504339, 2011; Lysine-specific demethylase 4A (Homo sapiens), O75164; Potency, µM (top dose mostly 114 µM), for inactives: at the top dose activity change, negative = inhibition, usual class: inhibitors; also: potency is read from the fitted curve at half-maximal effect; % is scaled to controls: 0 for no effect and ±100 for the full control effect; nearly all actives have a fitted effect of over 50% in size
JMJD2E inh: qHTS Assay for Inhibitors of Human Jumonji Domain Containing 2E (JMJD2E) | Potency, µM (series often up to 57.1 µM), for the others: at the top dose activity change, negative = inhibition, actives largely listed as inhibitors | Lysine-specific demethylase 4E (Homo sapiens), B2RXH2 | AID 2147, 2009 | JMJD2E catalytic domain, FDH-coupled NADH fluorescence (FDH is formaldehyde dehydrogenase) | 1.6% of 230,000 active; active = well fitted inhibition curve with a large enough effect, not every such curve was filed as active; inconclusive = small, poorly fitted or top-dose-only effect, or another doubt; inactive = no such curve, though single readings can be large or run the other way;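 also: potency is read from the fitted curve at half-maximal effect; 0% = wells with enzyme and -100% = buffer wells without enzyme; nearly all actives have a fitted effect of over 50% in size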
* marks the source's active call; other numbers are inactive results; ? = inconclusive; . = not tested or not shown; [ ] = another dose, or the depositor's remark. Compounds with a hit are over-represented: about 5.7% of the library has one in this group of screens. Unless noted, calls follow the shape of the dose curve; as a rule, active = well fitted inhibition curve with a large enough effect; inconclusive = small, poorly fitted or top-dose-only effect; inactive = no such curve, though single readings can be large or run the other way.

SMILES	L3MBTL1 inh	BAZ2B block	PI5P4K alpha inh	HP1b chromo inh	JMJD2A Tudor inh	JMJD2E inh
Cc1cc(NC(=O)CN(C)CCOc2ccccc2)ccc1Br	.	35.5µM*	11.0	?	0.794µM*	?
CC12CCC(c3nnc(SCc4ccc(Cl)cc4)nc31)C2(C)C (stereo unspecified)	25.2%	24.7%	24.2	63.6%	24.0%	2.9%
Cc1ccc(CNC(=O)c2cccc(Nc3nc4ccccc4n4nnnc34)c2)cc1	.	-4.1%	.	21.8%	-8.2%	.
COc1ccc(CNc2ncc(-c3cccc([N+](=O)[O-])c3)n2C)c(OC)c1OC	-0.8%	50.1µM*	4.3	?	25.1µM*	.
COc1cc2c(cc1OC)C(c1ccc(-c3ccccc3Cl)o1)=NCC2	.	28.2µM*	.	?	?	-12.7%
Oc1c(C=C2N=c3ccccc3=N2)sc(=S)n1-c1ccccc1	28.9%	10.4%	-6.2	23.0%	-15.0%	3.0%
Cc1cccc(Nc2nc(N)nc(CCl)n2)c1	-23.7%	8.1%	2.3	41.9%	-3.5%	2.4%
Cc1ccc(S(=O)(=O)NCC(=O)N2CCCCC2)cc1	7.5%	4.3%	5.0	49.3%	-9.9%	5.9%
COc1ccccc1-n1c(CNC(=O)c2ccc(S(=O)(=O)N3CCOCC3)cc2)n[nH]c1=S	.	?	.	21.2%	20µM*	3.8%
NS(=O)(=O)c1ccc(-c2ccc(/C=C3\C(=O)Nc4cc(Cl)ccc43)o2)cc1	-3.2%	56.2µM*	?	10.4%	-29.7%	2.4%
CCN1/C(=C\c2ccc3cc(C)ccc3[n+]2CC)Sc2cc(C)c(C)cc21	?	.	-11.8	?	?	?
Cc1cc(N2CCN(C)CC2)ccc1NC(=O)c1ccc(-c2ccc(Cl)cc2)o1	-21.3%	35.5µM*	-1.9	?	39.8µM*	.
COc1ccc(C)cc1NC(=O)CSc1ccc(-c2ccccn2)nn1	.	3.55µM*	3.2	14.1%	4.47µM*	.
COc1ccc2c(c1)sc1ncc(C(=O)NCc3cccc(Cl)c3)c(=O)n12	.	0.1%	.	10.4%	-17.1%	.
Cc1cc(NCc2ccc(Cl)cc2)n2cnnc2n1	.	-1.3%	.	27.1%	-2.8%	.
CSc1ccc(CN(C)C(=O)c2cc3ccccc3o2)cc1	.	21.0%	-11.0	46.5%	12.3%	.
CN(Cc1n[nH]c(=S)n1C)S(=O)(=O)c1ccccc1	6.1%	1.6%	.	26.0%	5.62µM*	-3.1%
O=C(CSc1ccc(-c2ccccn2)nn1)c1ccc([N+](=O)[O-])cc1	.	8.91µM*	-10.9	6.2%	?	-25.9%
CCn1c(Cc2ccccc2)n[nH]c1=S	.	-18.0%	0.5	31.2%	?	-4.0%
CCNC(=S)N/N=C(\C)c1ccc2ccccc2c1	-26.6%	35.5µM*	.	.	.	-5.5%
O=C(NCc1ccco1)/C(=C/c1ccc(F)cc1)NC(=O)c1ccccc1	.	-11.6%	6.7	18.3%	-4.1%	.
CCOc1ccc(Br)cc1C1C(C(=O)OC)=C(C)NC2=C1C(=O)c1ccccc12 (stereo unspecified)	.	22.4µM*	.	?	25.1µM*	.
COc1cccc(CNC(=O)CN2C(=O)CSc3c2c(C)nn3-c2ccccc2)c1OC	.	-2.8%	.	33.7%	-7.3%	.
Nc1ccccc1S(=O)(=O)Nc1cccc2cccnc12	.	.	.	.	56.2µM*	.
Cc1cc(/C=C2/NC(=O)NC2=O)c(C)n1-c1ccccn1	-6.0%	-11.0%	6.1	?	-28.4%[57.1 µM]	25.1µM*
SMILES	L3MBTL1 inh	BAZ2B block	PI5P4K alpha inh	HP1b chromo inh	JMJD2A Tudor inh	JMJD2E inh
CSc1ccc(CCNC(=O)C2CCN(c3nc4ccccc4nc3C(F)(F)F)CC2)cc1	.	1.9%	.	-2.8%	-15.9%	.
O=C(O)c1cc(N/N=C/c2ccc(-c3ccc(F)cc3)o2)ccc1Cl	.	?	-3.4	-9.6%	-18.0%	.
COc1ccc(CNCCc2ccc([N+](=O)[O-])cc2)c(OC)c1OC	-4.2%[2.29 µM]	50.1µM*	0.2	1.6%	79.4µM*	.
CCN(CC)C(=O)c1[nH]cnc1C(=O)N[C@@H](C)c1ccccc1	-4.1%	?	0.4	27.6%	-17.6%	.
Nc1ccc(Cc2ccc(N)c(O)c2)cc1O	-15.1%	?	?	?	39.8µM*	?
COc1cccc(-c2cc(C(F)(F)F)n3ncc(C(=O)OC(C)C)c3n2)c1	.	8.7%	.	41.8%	6.2%	.
Cc1cc(=O)oc2c3c(cc(OCC(=O)NCCCn4ccnc4)c12)OC(C)(C)CC3	.	?	5.5	26.2%	-25.2%	.
O=C(NCc1ccccc1)C(c1ccc(F)cc1)N(C(=O)c1csnn1)C1CC1 (stereo unspecified)	.	11.2%	2.8	-13.0%	-9.3%	.
C/C(=N\Nc1nc2ccccc2[nH]1)c1ccc(N2CCOCC2)cc1	-18.6%	20µM*	-11.3	?	35.5µM*	-9.0%
Cc1ccc(OCCCn2ccnc2)c(Br)c1	-3.7%	56.2µM*	1.3	?	22.4µM*	.
Cc1ccc(NC(=S)N2CCc3[nH]c4ccccc4c3C2)cc1	.	25.1µM*	-7.0	-30.1%	?	-5.9%
CN(C(=O)CSc1ncccc1C(=O)O)c1ccccc1	-1.3%	0.6%	.	25.0%	-15.6%	5.3%
Cc1nc(SC(C)C(=O)Nc2ccccc2Cl)cc(-c2ccccc2)n1 (stereo unspecified)	.	48.1%	.	139.5%	60.9%	.
O=[N+]([O-])c1ccc(Cl)c(/C=N/N2CCN(Cc3ccccc3Cl)CC2)c1	-7.8%	25.1µM*	1.9	?	?	3.7%
Cc1ccccc1NC(=O)CSc1nc(-c2cccs2)nc2cc(=O)[nH]n12	-10.1%	50.1µM*	.	5.9%	?	.
CCN1CCN(Cc2ccc(NC(=O)c3ccc(C)c(/C=C/c4cnc(Nc5cc(N6CCNCC6)nc(C)n5)cn4)c3)cc2C(F)(F)F)CC1	-3.8%	?	-73.5*	?	79.4µM*	.
CC(=O)Nc1ccc(S(=O)(=O)N2CCC(N3CCCC3)CC2)cc1	.	?	-7.4	?	3.55µM*	.
O=C(CSC(=S)N1CCCC1)N1CCN(S(=O)(=O)c2cccc([N+](=O)[O-])c2)CC1	.	-14.1%	-1.1	1.2%	-19.3%	.
